Only some compounds are listed: those with a hit (about 5.7% of all), similar ones and a draw of the others.
DRD3 agonist: qHTS of D3 Dopamine Receptor Agonist: qHTS. 0.58% of 410,000 active. D3R DiscoveRx beta-arrestin cells, luminescence, 90 min. D(3) dopamine receptor (Homo sapiens), P35462. max activation, %; in the data active = max activation above about 30%; also: 0% is about no effect
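Agonist mode: compounds and dopamine controls were applied to plated cells for 90 min at 37 degrees C after an overnight attachment at 1500 cells/well. Luminescent read-out followed 30 - 60 minutes at room temperature with DiscoveRx detection reagent.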
ClpP mod: qHTS Assay for Activators of ClpP; 1.9% of 340,000 active; purified B. subtilis ClpP, FRET peptide cleavage, 20 min; Potency, µM (top dose mostly 57.5 µM), for the others: top-dose activity change, negative = active; active = well fitted falling curve with a large enough effect; inconclusive = small, poorly fitted or top-dose-only effect; inactive = no such curve, though single readings can be large or run the other way; also: potency is read from the fitted curve at half-maximal effect; the source files actives as falling curves though it sought activators and does not explain the sign; nearly all actives have a fitted effect of over 65% in size
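Buffer: 100 mM Tris/HCl pH8, 100 mM KCl, 0.05% low protease BSA, 2.5% glycerol, 0.01% Tween-20. ClpP 10 microg/mL final; 20 min RT; delta FRET normalized to ADEP and DMSO controls.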
GLP1R cytotox: qHTS of GLP-1 Receptor Inverse Agonists: Cytotox Screen. HEK293 cAMP-luciferase reporter cells, luminescence, 24 h. AID 624418, 2012. 0.13% of 410,000 active. Potency, µM (doses to about 38.3 µM), without a hit: top-dose activity change, negative = inhibition, usual class: inhibitors;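 also: loss of luciferase light is scored as toxicity; potency is read from the fitted curve at half-maximal effect; % is scaled to controls: 0 for no effect and ±100 for the full control effect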
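Compound-treated cells are incubated 24 hr at 37 deg C under 5% CO2 after a 12 hour attachment period, then luciferase detection reagent is added and luminescence is measured following 12 min at room temperature; lowered signal indicates toxicity.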
GLP-1R inv ag: qHTS of GLP-1 Receptor Inverse Agonists (Inhibition Mode). 1.6% of 410,000 active. HEK293 GLP-1R CRE-luciferase, luminescence, 24 h; GLP-1R form is constitutively active. Glucagon-like peptide 1 receptor (Homo sapiens), P43220. AID 624417, 2012. Potency, µM (doses to about 38.3 µM), without a hit: at the top dose activity change, negative = inhibition, hits mostly inhibitors; also: potency is read from the fitted curve at half-maximal effect; % is scaled to controls: 0 for no effect and ±100 for the full control effect; nearly all actives have a fitted effect of over 55% in size
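Cells are plated, allowed 12 hours at 37 deg C, then treated with compounds for 24 hr before luciferase detection reagent is added and luminescence is read after 12 min at room temperature. The HEK293 line carries constitutively active GLP-1R with a cAMP-responsive reporter.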
GLP-1R agonist: qHTS of GLP-1 Receptor Agonists | AID 624172, 2012 | 0.007% of 380,000 active | HEK293 GLP-1R CRE-luciferase, luminescence, 4-6 h; cells express a hypersensitive GLP-1R form | Potency, µM (top dose mostly 45.6 µM), for inactives: at the top dose activation, hits mostly activators; also: potency is read from the fitted curve at half-maximal effect; % of control where 0% means no effect
D3 antag: qHTS of D3 Dopamine Receptor Antagonist: qHTS; D3R cells, DiscoveRx beta-arrestin luminescence, antagonist mode; hits give low values; 2.5% of 360,000 active; D(3) dopamine receptor (Homo sapiens), P35462; max response, negative = inhibition, %; AID 652054, 2013; in the data active = max response below about -50%; inconclusive = no clear call, values can overlap the other calls; also: % is scaled to controls: 0 for no effect and ±100 for the full control effect
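Cells plated overnight at 1500 cells/well, then exposed to library compounds with dopamine controls for 90 minutes at 37 degrees C. DiscoveRx reagent added for 30–60 minutes at room temperature; luminescence read, quantitative HTS format.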
Starred values were filed as active, the others as inactive; u = inconclusive; x = not tested or not shown; [ ] = another dose, or the depositor's remark. Unless noted, calls follow the shape of the dose curve; as a rule, active = well fitted curve in the direction sought with a large enough effect; inconclusive = small, poorly fitted or top-dose-only effect, or another doubt; inactive = no such curve, though single readings can be large; an effect the other way counts as inactive or inconclusive.

SMILES	DRD3 agonist	ClpP mod	GLP1R cytotox	GLP-1R inv ag	GLP-1R agonist	D3 antag
COc1ccc(OC)c(C2C(C(=O)c3sc(C)nc3C)=C(O)C(=O)N2CCN2CCOCC2)c1 (centres undefined)	-9	-4%	-4%	-7%	-6%	-56*
CC(=O)NC(=S)Nc1ccc([N+](=O)[O-])cc1C	-7	1%	4%	7%	-5%	-18
O=C(NCc1ccco1)c1cccc2c1C(=O)c1ccc(N3CCC(Cc4ccccc4)CC3)cc1S2(=O)=O	31*	1%	67%	-22%	5%	68
CSc1cccc(NC(=S)N(CCCN2CCCC(C)C2)Cc2cccs2)c1 (centres undefined)	-14	1%	u	u	7%	-104*
CC(=O)Nc1ccc(C2Nc3ccccc3C(=O)N2C2CCCCC2)cc1 (centres undefined)	-2	28µM*	-9%	2%	8%	7
Cc1ccc(Cc2nc3ccccc3nc2SCC(=O)N2CCN(c3ccccc3F)CC2)cc1	3	-5%	-12%	5%	x	x
N/C(CCS(=O)(=O)c1ccc(Cl)cc1)=N\OC(=O)c1ccc(Cl)cc1	3	2%	3%	18%	-1%	-10
CC1=C(C#N)C(c2cn(-c3ccccc3)nc2-c2cccs2)C(C#N)=C(C)N1	33*	35µM*	1%	u	-1%	26
O=C(c1cc2c(s1)CCCC2)N1CCN(S(=O)(=O)c2ccccc2C(F)(F)F)CC1	-2	1%	-9%	10µM*	7%	2
FC(F)(F)c1cccc(N2CCN(CC3CC4C=CC3C4)CC2)c1 (centres undefined)	-23	-2%	-19%	0%	-7%	-72*
CCN(Cc1ccccc1)S(=O)(=O)c1ccc(C(=O)Nc2nnc(-c3ccccc3OC)o2)cc1	9	1%	-24%	u	-13%	-86*
COc1ccc(/C=N/Nc2nc(-c3ccc(Cl)cc3)cc(C(F)(F)F)n2)c(OC)c1	2	2%	-8%	-4%	4%	10
O=C(NCCc1ccc(Cl)cc1)Nc1ccc(F)cc1	-23	x	8%	u	6%	-21
CCOc1ccc(-n2c(=O)c3c4c(sc3n(CC(=O)NC(C)CC)c2=O)CCCC4)cc1 (centres undefined)	-2	-1%	-9%	9%	x	x
COc1c(Cl)cc(C(=O)Nc2ccccc2-c2ccccc2)cc1Cl	-2	u	8%	10µM*	-12%	15
CN(C)c1nc2ccc(OCCN3CCCCC3)cc2s1	-3	-1%	1%	116%	-8%	-68*
CN(C(=O)Nc1cn(C)c(=O)c2ccccc12)c1ccccc1	1	4%	3%	0%	-1%	x
CC(C)c1ccc(NC(=O)C2(C)Cc3c(-c4ccc5c(c4)OCO5)ccnc3O2)cc1 (centres undefined)	-9	5%	-20%	u	20%	-19
O=C(COC(=O)c1ccccc1Cl)Nc1cccnc1Cl	-3	0%	3%	11%	2%	-6
Cc1c(CC(=O)NCCc2ccc(Cl)cc2)c(=O)oc2c(C)c3occ(C(C)(C)C)c3cc12	15	u	-2%	4%	x	x
CCC(C)NC(=O)C1CCN(S(=O)(=O)c2ccc3c(c2)CC(C)N3C(C)=O)CC1 (centres undefined)	-4	-2%	-1%	13%	-1%	-12
COc1ccc(OC)c(NC(=O)C2(C)CCN2CCc2ccccc2)c1 (centres undefined)	1	-1%	0%	u	25%	-12
O=C(COc1ccccc1)Nc1ccc(-c2nnc(-c3ccco3)o2)cc1	0	20µM*	-12%	0%	-6%	14
Cc1cccc(N2CCN(S(=O)(=O)c3cc(Cl)ccc3Cl)CC2)c1C	65*	-1%	-7%	2%	-6%	x
Cc1cc(C)c(OCCN(C)C)c(Cl)c1	-32	3%	-4%	-19%	-2%	u
SMILES	DRD3 agonist	ClpP mod	GLP1R cytotox	GLP-1R inv ag	GLP-1R agonist	D3 antag
O=C(CN1CCN(c2ccccn2)CC1)Nc1ccc(Oc2ccccc2)cc1	25	-2%	-4%	u	1%	12
Cc1ccccc1NC(=O)c1c(C)[nH]c(=S)c(C#N)c1-c1ccco1	0	14µM*	6%	13%	-8%	-4
Cc1ccc(CCNS(=O)(=O)c2ccc3c(c2)CCN3C(=O)CCC(=O)O)cc1	3	1%	-3%	15%	x	x
O=C(Nc1cccc([N+](=O)[O-])c1)c1ccc(CN2CCOCC2)cc1	-5	-1%	1%[1.53 µM]	-5%	0%	3
O=C1CN(C(=O)COc2ccc(Cl)cc2)C(c2ccccc2)c2cc(Br)ccc2N1 (centres undefined)	5	-1%	-4%	u	x	x
COc1ccc(OC)c(CN2CCN(CCCc3ccccc3)C(CCO)C2)c1 (centres undefined)	-26	-6%	1%	-29%	-5%	-87*
O=C(COc1ccccc1)OCc1cc(=O)n2nc(C3CC3)sc2n1	74*	-6%	4%	4%	x	x
NC1=NC[C@@H](Cc2ccc(O)cc2)N1CCC12CC3CC(CC(C3)C1)C2	-19	1%	-12%	8.9µM*	12%	u
CCOCCn1c(COc2ccc(C)cc2)nc2ccccc21	1	1%	0%	7.1µM*	9%	-12
Cc1ccc(OCCCN(C)C)c(Br)c1	-20	-3%	-8%	u	-2%	4
O=C1Nc2cc(C(=O)NCCCN3CCCC3)ccc2S/C1=C/c1cccc(Cl)c1	-2	-3%	-1%	u	20%	-59*
CCc1n[nH]c(=S)n1/N=C/c1ccc(-c2ccc(Br)cc2)o1	0	1%	-22%	6%	11%	-146*
CCn1nc(-c2ccccc2)c(-c2ccccc2)c(C(=O)Nc2ccc(NC(C)=O)cc2)c1=O	9	0%	1%	-1%	x	x
CCN(C(=O)c1cn(CC)c(=O)c2cc(OC)c(OC)cc12)c1ccccc1F	7	-6%	2%	2%	4%	x
Cc1cccc(NC(=S)Nc2ccccn2)c1	-2	x	u	11µM*	25%	-17
COc1cc(-c2nc3ccccn3c2/N=C/c2ccccc2)ccc1O	-13	32µM*	43%	1%	-2%	-11

Screening data: PubChem, National Center for Advancing Translational Sciences (NCATS)
